Measured values from PubChem BioAssay (NCATS).
“And” between values parts separate entries of the source, which are not always exact repeats. Equal values may be shown once. Records with an inconclusive call do not appear. Some structures have more than one record in an assay (separate samples or runs), and their calls can disagree. The source made the active and inactive calls. Calls follow the shape of the dose curve; as a rule, active = well fitted curve in the direction sought with a large enough effect; inconclusive = small, poorly fitted or top-dose-only effect, or another doubt; inactive = no such curve, though single readings can be large; an effect the other way counts as inactive or inconclusive.

Assays:
[1] = P-glycoprotein substrates identified in KB-8-5-11 adenocarcinoma cell line, qHTS therapeutic library screen (AID 1346987); also: nearly all actives have a fitted effect of over 65% in size; also: potency is read from the fitted curve at half-maximal effect
Method in brief: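 Steps: plate 500 KB-8-5-11 cells/well in DMEM + 10% FCS (colchicine removed); pin compounds in dose-response; incubate 72 h, 37 degree C, 5% CO2; add CellTiter-Glo, 5 min; read luminescence.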

[2] = qHTS of pediatric cancer cell lines to identify multiple opportunities for drug repurposing: Primary screen for TC32 cells (AID 1347089); also: nearly all actives have a fitted effect of over 60% in size; also: potency is read from the fitted curve at half-maximal effect
Method in brief: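 TC32 cells, 500-1,000/well in growth medium, compound-treated 48 h at 37 °C; viability from CellTiter-Glo luminescence. Primary screen: MIPE 11-point (0.78 nM–46 µM final), NPC 8-point (0.59 nM–46 µM final); confirmatory at 11-point dilutions.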

[3] = qHTS of pediatric cancer cell lines to identify multiple opportunities for drug repurposing: Primary screen for DAOY cells (AID 1347090); also: nearly all actives have a fitted effect of over 55% in size; also: potency is read from the fitted curve at half-maximal effect
Method in brief: (§1)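 Eight- or eleven-point concentration series, 48 h treatment at 37 degrees C in growth media; readout CellTiter-Glo luminescence. Potency and efficacy were taken from the concentration-response curves.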

[4] = qHTS of pediatric cancer cell lines to identify multiple opportunities for drug repurposing: Primary screen for SJ-GBM2 cells (AID 1347091); also: potency is read from the fitted curve at half-maximal effect
Method in brief: as §1

[5] = qHTS of pediatric cancer cell lines to identify multiple opportunities for drug repurposing: Primary screen for A673 cells (AID 1347092); also: nearly all actives have a fitted effect of over 45% in size; also: potency is read from the fitted curve at half-maximal effect
Method in brief: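 A673 cells (500-1,000 cells/well) were treated 48 hours at 37 degrees C with compounds at 11-point (0.78 nM to 46 µM) or 8-point (0.59 nM to 46 µM) dilutions. Viability read by CellTiter-Glo luminescence; concentration-response curves fitted.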

[6] = qHTS of pediatric cancer cell lines to identify multiple opportunities for drug repurposing: Primary screen for SK-N-MC cells (AID 1347093); also: potency is read from the fitted curve at half-maximal effect
Method in brief: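 Metabolically active cells were quantified by ATP-dependent luminescence (CellTiter-Glo, 15 min at room temperature) following 48 h treatment. Cells had been plated at 500-1,000 per well and settled for 5 h beforehand.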

[7] = qHTS of pediatric cancer cell lines to identify multiple opportunities for drug repurposing: Primary screen for NB-EBc1 cells (AID 1347095); also: potency is read from the fitted curve at half-maximal effect
Method in brief: (§2)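 Readout: CellTiter-Glo luminescence, 48 h treatment. Controls DMSO (neutral) and bortezomib 2.3 µM final (positive). Potency and efficacy taken from primary-screen concentration-response curves.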

[8] = NS1 protein of Zika virus - qHTS assay to identify small molecule inhibitors in human HEK 293 cells (AID 1347053); also: series mostly up to about 46 µM; nearly all actives have a fitted effect of over 55% in size
Method in brief: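 HEK 293 cells, seeded 20 h at 37 C, were pretreated with compound 1 h, then infected with ZIKV MR766 (MOI = 0.5) for 24 h. NS1 was read by TR-FRET with two anti-NS1 antibodies, normalized to uninfected and infected wells.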

[9] = qHTS of pediatric cancer cell lines to identify multiple opportunities for drug repurposing: Primary screen for BT-37 cells (AID 1347094); also: potency is read from the fitted curve at half-maximal effect
Method in brief: as §2

SMILES	Potency [1]	Potency [2]	Potency [3]	Potency [4]	Potency [5]	Potency [6]	Potency [7]	Potency [8]	Potency [9]
COc1cc(C)c(Sc2cnc(NC(=O)c3ccc(CNC(C)C(C)C)cc3)s2)cc1C(=O)N1CCN(C(C)=O)CC1 (stereo unspecified)	inactive	7.39 µM (active)	14.8 µM (active)	18.7 µM (active)	9.35 µM (active)	2.09 µM (active)	18.7 µM (active)	–	–
O=C(O)Cn1nnc(-c2cc(N3CCC(Oc4cc(F)ccc4Br)CC3)no2)n1	–	inactive	inactive	0.469 µM (active)	0.372 µM (active)	–	inactive	–	–
COc1c(N2C[C@@H]3CCCN[C@H]3C2)c(F)cc2c(=O)c(C(=O)O)cn(C3CC3)c12	–	–	inactive	inactive	inactive	inactive	inactive	inactive	inactive
NC1(Cc2ccc(Cl)cc2)CCN(c2ncnc3[nH]ccc23)CC1	–	–	–	5.26 µM (active)	14.8 µM (active)	3.32 µM (active)	11.8 µM (active)	–	–
CCn1cc(-c2ccnc3[nH]c(-c4cccc(CN(C)C)c4)cc23)c(-c2ccc(NC(=O)N(C)C)cc2)n1	–	0.104 µM (active)	5.9 µM (active)	0.0833 µM (active)	4.69 µM (active)	0.0469 µM (active)	0.469 µM (active)	–	19.3 µM (active)
COc1c(OCCCN2CCOCC2)ccc2c3n(c(=NC(=O)c4cnc(N)nc4)nc12)CCN3	0.15 µM (active)	2.55 µM (active)	–	2.04 µM (active)	0.162 µM (active)	0.0288 µM (active)	–	–	–
Cn1c2ccccc2c2c3c(c4c5ccccc5n(CCC#N)c4c21)CNC3=O	5.8 µM (active)	–	5.9 µM (active)	0.59 µM (active)	0.935 µM (active)	0.148 µM (active)	0.418 µM (active)	–	7.69 µM (active)
COC(=O)C1=C(C)NC(C)=C(C(=O)OCCN2CCN(C(c3ccccc3)c3ccccc3)CC2)C1c1cccc([N+](=O)[O-])c1 (stereo unspecified)	20.6 µM (active) and inactive	–	–	–	–	6.68 µM (active)	–	–	–
CCc1cc2c(cc1N1CCC(N3CCOCC3)CC1)C(C)(C)c1[nH]c3cc(C#N)ccc3c1C2=O	–	inactive	inactive	inactive	inactive	–	–	inactive	inactive
CNC(=O)c1ccccc1Nc1nc(Nc2ccc(N3CCOCC3)cc2OC)ncc1Cl	1.87 µM (active) and 1.64 µM (active)	3.3 µM (active)	14.8 µM (active)	2.35 µM (active)	1.87 µM (active)	0.209 µM (active)	0.662 µM (active)	–	–
CC(C)(O)CCc1ccc(OCc2cc(-c3cccc(OC(F)F)c3)c3ncccc3c2)cc1	–	inactive	inactive	inactive	inactive	–	inactive	–	inactive
COc1cc2c(cc1-c1c(C)noc1C)ncc1[nH]c(=O)n([C@H](C)c3ccccn3)c12	–	–	18.7 µM (active)	16.6 µM (active)	4.69 µM (active)	1.18 µM (active)	16.6 µM (active)	inactive	17.2 µM (active)
Cc1ccc(S(=O)(=O)Nc2cc(Cl)ccc2C(=O)Nc2nc(-c3ccccc3)cs2)cc1	–	–	11.8 µM (active)	7.43 µM (active)	–	7.43 µM (active)	–	–	17.2 µM (active)
Cc1c(NC(=O)OC[C@@H]2COCCN2)cn2ncnc(Nc3ccc4c(cnn4Cc4cccc(F)c4)c3)c12	–	inactive	0.0743 µM (active)	–	0.0469 µM (active)	0.0935 µM (active)	–	–	–
O=C(CCCCCCNC(=O)c1cnc(N(c2ccccc2)c2ccccc2)nc1)NO	–	–	18.7 µM (active)	5.26 µM (active)	9.35 µM (active)	2.96 µM (active)	4.18 µM (active)	inactive	–
Cc1nc2ccc(CN(C)c3ccc(C(=O)N[C@@H](CCC(=O)O)C(=O)O)s3)cc2c(=O)[nH]1	–	0.131 µM (active)	–	–	0.059 µM (active)	–	–	inactive	–
Cc1cc(Nc2cc(CN3CCOCC3)c3nc(C)c(Cc4ccc(Cl)cc4F)n3n2)n[nH]1	13.2 µM (active) and 16.4 µM (active)	–	23.5 µM (active)	23.5 µM (active)	5.9 µM (active)	–	–	–	–
C=CC(=O)N1CCC[C@@H](n2nc(-c3ccc(Oc4ccccc4)cc3)c3c(N)ncnc32)C1	–	inactive	23.5 µM (active)	–	9.35 µM (active)	–	10.5 µM (active)	–	–
COCCOc1ccc2c(c1)ncn2-c1ccc2cccc(N3CCC(N)CC3)c2n1	23.5 µM (active)	–	23.5 µM (active)	11.8 µM (active)	4.69 µM (active)	–	23.5 µM (active)	–	24.3 µM (active)
